“And” between values parts separate entries of the source, which are not always exact repeats. Identical values can stand only once. Records with an inconclusive call do not appear. Unmarked numbers belong to inactive results. The source made the active and inactive calls. The call rests on the fitted dose curve; in most records, active means well fitted inhibition curve with a large enough effect; inconclusive means small, poorly fitted or top-dose-only effect; inactive means no such curve, though single readings can be large or run the other way.
Test: Primary qHTS for inhibitors of nuclear receptor binding SET domain protein 2 (NSD2) in an RCH-ACV wild type WT cells (2C) (AID 1645877); further: nearly all actives have a fitted effect of over 70% in size
Details: RCH-ACV (leukaemia line) NSD2 WT (2C) viability, CellTiter-Glo, 72 h; series mostly up to 44.9 µM; activity change, negative = cell killing: at the top concentration
On the % scale 0 is the no-effect control and ±100 the full control effect; potency means the concentration at half of the fitted maximal effect.

Structure (SMILES) | Potency | activity change, negative = cell killing | outcome
CCCNc1ccc2ncc(-c3ccc4[nH]ncc4c3)n2n1 | 91.6 nM (active) | – | –
Cc1cc(C)c(Nc2ccnc(Nc3ccc(C#N)cc3)n2)c(C)c1 | 4090 nM (active) | – | –
CC(C)=CCC/C(C)=C/CO[C@@H]1O[C@H](CO)[C@@H](OC(=O)/C=C/c2ccc(O)cc2)[C@H](O[C@@H]2O[C@@H](C)[C@H](O)[C@@H](O)[C@H]2O)[C@H]1O | – | -9.31% [at 17.3 µM] | –
CC1(C)CC2C(C1)C(C)(O)C13CC1(COC3=O)C2O (configuration not stated) | – | -23.6% | –
CC1=C(C)C(=O)OC(C(C)C2CCC3C4CC=C5CC(OC6OC(COC7OC(CO)C(O)C(O)C7O)C(O)C(O)C6O)CC(O)C5(C)C4CCC23C)C1 (configuration not stated) | – | -22.7% [at 17.3 µM] | –
O=C(c1cccc(Cl)c1F)N1CCN(Cc2cccc(Nc3nccs3)n2)CC1 | 728 nM (active) | – | –
CC(=O)NCC(=O)N1C2CCC1c1cc(Nc3ncc(C(F)(F)F)c(NC4CCC4)n3)ccc12 (configuration not stated) | 20.5 nM (active) | – | –
Cc1nc(Nc2n[nH]c3c2CN(C(=O)NC(CN(C)C)c2ccccc2)C3(C)C)c2sccc2n1 (configuration not stated) | 5.2 nM (active) | – | –
COc1ccc([C@@H]2OC[C@H]3[C@@H]2CO[C@@H]3c2ccc(OC3OC(CO)C(O)C(O)C3O)c(OC)c2)cc1OC (some centres not stated) | – | -8.53% [at 17.3 µM] | –
CC1CC[C@]2(C(=O)O)CC[C@]3(C(=O)O)C(=CCC4[C@@]5(C)CC[C@H](OC6OC(C)C(O)C(OC7OC(CO)C(O)C(O)C7O)C6O)C(C)(C)C5CC[C@]43C)C2C1C (some centres not stated) | – | -4.31% [at 17.3 µM] | –
CC(=O)OC[C@]12[C@H](OC(C)=O)C(=O)[C@@H]3[C@@H](OC(C)=O)[C@@]14O[C@@]3(C)COC(=O)c1cccnc1[C@@H](C)[C@H](C)C(=O)O[C@@H]([C@H](O)[C@@H]2OC(C)=O)[C@]4(C)O | – | -11.7% [at 17.3 µM] | –
CC1=CC(=O)CC(C)(C)C1CCC(C)O[C@@H]1O[C@H](CO[C@@H]2OC[C@@H](O)[C@H](O)[C@H]2O)[C@@H](O)[C@H](O)[C@H]1O (some centres not stated) | – | -9.77% [at 17.3 µM] | –
CC(C)=CCC[C@](C)(O)[C@H]1CC[C@]2(C)[C@@H]1[C@H](O)CC1[C@@]3(C)CC[C@H](O)C(C)(C)[C@@H]3[C@@H](O[C@@H]3O[C@H](CO)[C@@H](O)[C@H](O)[C@H]3O[C@@H]3O[C@H](CO)[C@@H](O)[C@H](O)[C@H]3O)C[C@]12C (some centres not stated) | – | – | inactive [at 17.3 µM]
CCOc1cc(C(=O)N2CCC(N3CCN(C)CC3)CC2)ccc1Nc1ncc2c(n1)N(C1CCCC1)c1ccccc1C(=O)N2C | 1.29 µM (active) and 1.66 µM (active) | – | –
CC1(C)CCC2(C(=O)OC3OCC(O)C(O)C3O)CCC3(C)C(=CCC4C5(C)CC(O)C(OC6OC(COC7OCC(O)C(O)C7O)C(O)C(O)C6O)C(C)(C)C5CCC43C)C2C1 (configuration not stated) | – | -0.57% [at 9.23 µM] | –
CC1=CC2C(CC1OC1OC(CO)C(O)C(O)C1O)C(C)CC(=O)C2C(C)C (configuration not stated) | – | -11% | –
C[C@@H]1O[C@@H](O[C@H]2[C@H](O)[C@@H](O[C@@H]3O[C@H](CO)[C@@H](O)[C@H](O[C@@H]4O[C@H](CO)[C@@H](O)[C@H](O)[C@H]4O)[C@H]3O)[C@H](O[C@H]3CC[C@@]4(C)C(=CC[C@@H]5C4CC[C@@]4(C)C5C[C@@H]5OC6(CC[C@@](C)(CO[C@@H]7O[C@H](CO)[C@@H](O)[C@H](O)[C@H]7O)O6)[C@@H](C)[C@@H]54)C3)O[C@@H]2CO)[C@H](O)[C@H](O)[C@H]1OC1OC(CO)C(O)C(O)C1O (some centres not stated) | – | – | inactive [at 9.23 µM]
O=C(c1cc2c(cc1F)OC(c1ccc(F)cc1)(c1ccc(Cl)cc1Cl)O2)N1CCOCC1 (configuration not stated) | 20500 nM (active) | – | –
CN(C)c1ccc2c(c1)OC(N)=C(C#N)C2c1cccc(C(F)(F)F)c1 (configuration not stated) | 916 nM (active) | – | –
CC(C)=CCC[C@](C)(O[C@@H]1O[C@H](CO[C@@H]2O[C@H](CO)[C@@H](O)[C@H](O)[C@H]2O)[C@@H](O)[C@H](O)[C@H]1O)C1CC[C@]2(C)[C@@H]1[C@H](O)CC1[C@@]3(C)CC[C@H](O[C@@H]4O[C@H](CO)[C@@H](O)[C@H](O)[C@H]4O[C@@H]4O[C@H](CO)[C@@H](O)[C@H](O)[C@H]4O)C(C)(C)[C@@H]3CC[C@]12C (some centres not stated) | – | -25.5% [at 9.23 µM] | –
Cc1cc(OCc2nc(-c3ccccc3Cl)cs2)ccc1OCC(=O)O | – | -10.9% | –
CC1OC(OC2C(O)C(OC3CCC4(C)C(CCC5(C)C4CC=C4C6CC(C)(COC7OC(CO)C(O)C(O)C7O)CC(O)C6(C)CCC45C)C3(C)C)OC(C(=O)O)C2O)C(O)C(O)C1OC1OCC(O)C(O)C1O (configuration not stated) | – | -2.6% [at 9.23 µM] | –
